Data on 16 compounds can be found in PubChem BioAssay.

One assay addresses Albumin (Bos taurus) (UniProt P02769). Description: bovine serum albumin binders on microarray, profiling panel, artefact control for SMM control protein annotation, biochemical, small-molecule microarray, Alexa647 label, 635/667 nm fluorescence (AID 1118).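 Note: score merges 667 nm emission intensity and signal-to-noise per printed compound spot.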 Conditions: BSA-A647 binding, fluorescence 635 nm, higher = more signal.
Assay [1] in a line: small-molecule microarray binders of probe aXIP, primary screen, biochemical, NeuroSMM set, 635/667 nm fluorescence (AID 1119).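 Note: probe is the protein aXip251-270 applied at 1 µg/mL to compound-printed slides; binding of probe to printed compounds measured as 667 nm fluorescence plus signal to noise.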 Conditions: higher = more signal, called active from +8 up or from −8 down.
Assay [2] is described as follows: small-molecule binders of probe aNOTCH3, primary screen, biochemical, small-molecule microarray, 635/667 nm fluorescence (AID 1120).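 Note: probe is a biotin-tagged antibody raised against NOTCH3 rather than NOTCH3 protein; score merges spot fluorescence near 667 nm with spot signal to noise.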 Conditions: higher = more signal.
A short description of assay [3]: small-molecule binders of probe aNOTCH2, primary screen, biochemical, small-molecule microarray, 635/667 nm fluorescence (AID 1121).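 Note: score merges feature fluorescence read at 667 nm with its signal to noise.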 Conditions: higher = more signal.
Assay [4] concerns the target Carbonic anhydrase 2 (Homo sapiens) (UniProt P00918). The assay is described as follows: CAII small-molecule binders, profiling panel, biochemical, small-molecule microarray, Alexa647-labelled CAII (AID 1122). Conditions: CAII-A647 binding fluorescence, higher = more signal.
A short description of assay [5]: COS7 lysate on small-molecule microarray, probe aHis, 635 nm (AID 1123).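 Note: z-score combines 667nm fluorescence intensity with signal-to-noise per printed compound spot.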 Conditions: COS7 cell lysate, fluorescence, higher = more signal.
Assay [6] in a line: compound binding in COS7 lysate, probe aLAP1, primary screen, cell lysate, small-molecule microarray (AID 1124).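 Note: lysate comes from COS7 cells expressing LAP1 and is applied at 0.3 µg/mL; score merges spot fluorescence near 667 nm with signal-to-noise over triplicate slides.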 Conditions: probe aLAP1, fluorescence, higher = more signal.
A further assay has as its system Sam68 (KHDRBS1). The assay is described as follows: Sam68 small-molecule binders, primary screen, biochemical, small-molecule microarray, 635 nm fluorescence (AID 1125).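 Note: score merges 667 nm channel intensity with signal to noise over triplicate slides.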 Conditions: small-molecule microarray binding, higher = more signal.
For assay [7], the system named is Chordin-like protein 2 (CHRDL2). Description: CHRDL2 small-molecule binders, primary screen, biochemical, small-molecule microarray, 635 nm fluorescence (AID 1126).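 Note: printed compound slides probed with Chrdl2 protein at 4 µg/mL for 1 h at 4 C; score merges 667 nm emission intensity with signal to noise over three replicate slides.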 Conditions: small-molecule microarray binding, fluorescence 635 nm; higher = more signal.
Assay [8] concerns the target Concanavalin-A (Canavalia ensiformis) (UniProt P02866). The assay is described as follows: ConA small-molecule binders, primary screen, artefact control for SMM control protein annotation, biochemical, small-molecule microarray, Alexa647 label, 635 nm (AID 1127).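 Note: z combines 667 nm emission intensity with signal-to-noise across three replicate slides.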 Conditions: ConA-A647 binding fluorescence, higher = more signal.

Values joined by “and” are separate entries in the source; they are usually repeats but may differ in a detail not shown here. Equal values may be shown once. Active and inactive are the calls of the source.

Albumin (Bos taurus), sequence (P02769 whole entry, looked up): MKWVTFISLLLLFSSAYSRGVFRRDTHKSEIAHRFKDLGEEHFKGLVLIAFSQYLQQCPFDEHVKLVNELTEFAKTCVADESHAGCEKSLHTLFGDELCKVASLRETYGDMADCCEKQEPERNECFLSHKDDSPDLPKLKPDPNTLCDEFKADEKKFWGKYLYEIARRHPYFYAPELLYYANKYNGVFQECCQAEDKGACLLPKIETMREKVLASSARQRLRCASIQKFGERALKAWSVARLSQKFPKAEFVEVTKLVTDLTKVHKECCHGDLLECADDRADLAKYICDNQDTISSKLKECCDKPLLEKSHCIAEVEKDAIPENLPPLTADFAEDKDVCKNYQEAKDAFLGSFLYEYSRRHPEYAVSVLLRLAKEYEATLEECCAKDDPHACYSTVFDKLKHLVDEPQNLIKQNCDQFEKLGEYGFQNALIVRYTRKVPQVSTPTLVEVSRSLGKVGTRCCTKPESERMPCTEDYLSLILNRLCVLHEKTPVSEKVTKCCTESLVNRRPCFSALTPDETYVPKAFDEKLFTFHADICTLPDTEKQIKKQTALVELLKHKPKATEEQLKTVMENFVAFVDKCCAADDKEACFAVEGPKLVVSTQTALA
Concanavalin-A (Canavalia ensiformis), sequence (P02866 whole entry, looked up): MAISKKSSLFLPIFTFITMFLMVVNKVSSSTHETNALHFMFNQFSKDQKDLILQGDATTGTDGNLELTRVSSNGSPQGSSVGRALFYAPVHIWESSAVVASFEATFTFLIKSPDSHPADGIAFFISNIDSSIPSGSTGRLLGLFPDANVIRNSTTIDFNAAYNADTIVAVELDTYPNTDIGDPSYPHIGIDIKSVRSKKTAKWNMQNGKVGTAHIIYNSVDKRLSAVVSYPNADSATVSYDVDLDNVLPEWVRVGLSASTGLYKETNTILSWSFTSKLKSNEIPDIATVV

On to `C[C@@H]1CC[C@H]2C(=O)N3[C@@H](CC[C@@H](C)[C@@H]3c3ccc(-c4ccco4)cc3)C(=O)N2[C@H]1c1ccc(-c2ccco2)cc1`, for which the composite z-score with Albumin (Bos taurus) was 0.346 and -0.391; in [2], 0.116 and 0.385; in [3], 0.0079 and 0.0312; in assay [4], 0.688 and 0.645; in [5] it was 1.12 and 0.0336; in assay [6], 0.412 and -0.258. For the same compound, the composite z-score in the assay on Sam68 (KHDRBS1) was 1.3 and 1.1; in assay [7] it was 1.05 and 1.57; in [8] it was 1.11 and 1.16. For the same compound, the composite Z-score in assay [1] is 0.705 (inactive) and 1.24 (inactive).

For the compound `C#CCN1C(/C=C/c2ccccc2)C(=O)OC[C@H]1c1ccccc1` (stereo not given in full), the composite z-score was -0.147 and 0.723 in the assay with Albumin (Bos taurus); -0.0766 and 0.228 in [2]; -0.181 and -0.101 in assay [3]; -0.114 and 0.493 in assay [4]; 0.096 and 0.45 in assay [5]; -0.317 and 0.0886 in assay [6]. For the same compound, the composite z-score was 0.224 and 0.889 in the assay on Sam68 (KHDRBS1); 0.852 and -0.0756 in [7]; -0.243 and 0.199 in [8]. Further, the composite Z-score in [1] is -0.0965 (inactive) and 0.733 (inactive).

In the case of `CCN1C(=O)[C@H]2[C@H]3[C@H](O)[C@H](O)CC(=NNC(=O)OCc4ccc(OC)cc4)[C@H]3CC[C@H]2C1=O`, the composite z-score with Albumin (Bos taurus) is 0.878; in [2], 0.0979; in assay [3], -0.0903; in [4], -0.121; in assay [5], 0.0203; in assay [6], 0.5. Besides, the composite z-score in the assay on Sam68 (KHDRBS1) was -0.0112; in assay [7], 0.737; in assay [8], 0.364. Besides, the composite Z-score in [1] is -0.388 (inactive).

With `C=CCN(Cc1ccccc1)C(=O)C1N(CCCCCCO)C(=O)C2C(C(=O)O)C3C=CC21O3` (stereo not given), the composite z-score with Albumin (Bos taurus) was -0.198 and 0.768; in assay [2] it was -0.541 and -0.445; in assay [3] it was -0.14 and -0.154; in assay [4] it was 0.812 and 0.904; in assay [5], -0.376 and -0.155; in [6], -0.694 and -0.332. Further, the composite z-score in the assay on Sam68 (KHDRBS1) is -0.442 and -1.97; in assay [7] it was -3.18 and -2.25; in [8], -0.588 and -2.21. Moreover, the composite Z-score in [1] was -0.461 (inactive) and -0.2 (inactive).

On to `CON(C)C(=O)c1nnc2c3ccccc3n(S(=O)(=O)c3ccc(C)cc3)c2n1`, for which the composite z-score was 0.622 and 0.0016 with Albumin (Bos taurus); -0.0111 and 0.211 in assay [2]; -0.104 and -0.109 in [3]; 0.393 and 0.481 in assay [4]; 0.19 and 1 in [5]; 0.101 and 0.208 in assay [6]. Besides, the composite z-score in the assay on Sam68 (KHDRBS1) is 0.41 and 1.3; in assay [7], 0.828 and 0.553; in assay [8] it was 1.1 and 1.14. In addition, the composite Z-score in assay [1] was 0.891 (inactive) and 0.79 (inactive).

Take `C=CCN(CCCC)C(=O)C1N(c2c(Cl)cccc2CO)C(=O)C2C(C(=O)O)C3C=CC21O3` (stereo not given): the composite z-score was -0.817 and -0.128 with Albumin (Bos taurus); -0.408 and 0.539 in [2]; -0.173 and 0.608 in assay [3]; -0.748 and 0.955 in [4]; -0.455 and 1.89 in assay [5]; -0.111 and -0.125 in assay [6]. Besides, the composite z-score is -0.818 and -1 in the assay with Sam68 (KHDRBS1); -1.4 and -1.99 in [7]; -1.69 and -2.68 in assay [8]. For the same compound, in assay [1], the composite Z-score was -0.533 (inactive) and 0.273 (inactive).

`C=CCN(CCCCC)C(=O)C1N(c2c(Cl)cccc2CO)C(=O)C2C(C(=O)O)C3C=CC21O3` (stereo not given): the composite z-score with Albumin (Bos taurus) is -1.16 and -0.735; in assay [2] it was -0.508 and -0.548; in [3], -0.245 and -0.184; in assay [4] it was 0.846 and 0.315; in [5], -0.115 and -0.621; in [6], -0.0989 and -0.178. Besides, the composite z-score is -0.331 and -0.297 in the assay with Sam68 (KHDRBS1); -2.24 and -2.28 in assay [7]; -1.5 and -0.938 in assay [8]. Moreover, the composite Z-score in assay [1] was -0.823 (inactive) and 0.131 (inactive).

For the compound `C=CCN(C(=O)C1N(C(C)(C)CO)C(=O)C2C(C(=O)O)C3C=CC21O3)C(C)(C)C` (stereo not given), the composite z-score with Albumin (Bos taurus) was -0.768 and -1.3; in assay [2] it was -0.664 and -0.47; in [3], -0.154 and -0.208; in [4] it was 0.856 and 0.799; in assay [5] it was -1.2 and 0.643; in assay [6], -0.393 and 1.52. The composite z-score is -0.967 and -0.65 with Sam68 (KHDRBS1); -3.3 and -1.67 in assay [7]; -0.855 and -1.83 in [8]. In [1], the composite Z-score is -0.057 (inactive) and -0.12 (inactive).

As for `COC(=O)[C@@]1(Cc2ccc(F)cc2)[C@H]2c3cc(C(=O)N4CCCC4)n(Cc4c(CO)[nH]cc(C)c4=O)c3C[C@H]2CN1C(=O)c1ccccc1`, the composite z-score is 1.07 and 0.247 with Albumin (Bos taurus); 1.28 and 0.355 in [2]; 0.908 and 0.11 in [3]; 0.439 and 0.769 in assay [4]; 2.88 and 2.95 in assay [5]; 0.614 and 0.478 in assay [6]. Also, the composite z-score in the assay on Sam68 (KHDRBS1) is -0.201 and 0.623; in [7], -0.114 and -0.367; in [8], 0.196 and 0.0402. Moreover, the composite Z-score in assay [1] is 0.418 (inactive) and 0.724 (inactive).

For the compound `CCCC[C@@H]1CN2[C@@H](CC[C@@H](C)[C@@H]2c2ccc(Br)cc2)C(=O)O1`, the composite z-score in the assay with Albumin (Bos taurus) is 0.604 and 0.712; in [2] it was 0.0293 and -0.0219; in [3], -0.104 and -0.164; in [4] it was 0.284 and 0.282; in [5], 1.22 and 0.595; in [6] it was -0.0028 and 0.498. For the same compound, the composite z-score in the assay on Sam68 (KHDRBS1) was 1.1 and 0.929; in assay [7], 0.306 and 0.0739; in assay [8] it was 0.402 and 0.987. In assay [1], the composite Z-score is 0.548 (inactive) and 0.14 (inactive).

For `COC(=O)C1=C2N(Cc3ccccc3)C(C)=C(C(=O)OC)[C@@H](c3ccccc3)N2C(=O)[C@](O)(C(=O)OC)C1`, the composite z-score was 0.514 and -0.0136 in the assay with Albumin (Bos taurus); 0.0349 and -0.063 in [2]; -0.171 and -0.0476 in assay [3]; 0.416 and -0.0902 in assay [4]; 0.877 and -0.0061 in assay [5]; -0.109 and 0.809 in assay [6]. The composite z-score in the assay on Sam68 (KHDRBS1) is 0.776 and 0.133; in assay [7], 0.392 and 0.77; in [8], 0.712 and -0.0245. Moreover, the composite Z-score in [1] is 0.606 (inactive) and 0.656 (inactive).

Take `CCOC(=O)c1ccc(NC(=O)O[C@H]2[C@H](OC(=O)Nc3ccccc3)[C@@H](OC(=O)Nc3ccccc3)[C@@H](OC)O[C@@H]2CO)cc1`: the composite z-score is 0.905 and 0.893 with Albumin (Bos taurus); 0.228 and 0.318 in assay [2]; 0.0149 and -0.0131 in assay [3]; 0.527 and 0.688 in assay [4]; 2.63 and 1.91 in assay [5]; 0.336 and 0.278 in assay [6]. Moreover, the composite z-score in the assay on Sam68 (KHDRBS1) was 1.31; in assay [7], -0.193 and -0.279; in assay [8], 1.23 and 1.17. The composite Z-score in assay [1] is 1.09 (inactive) and 0.682 (inactive).

Turning to `CCCC[C@@H]1CN2[C@H](c3ccc(Br)cc3)[C@@H](C)CC[C@H]2C(=O)O1`, the composite z-score was -0.102 and -0.193 in the assay with Albumin (Bos taurus); -0.17 and -0.0888 in assay [2]; -0.14 and -0.0316 in [3]; -0.199 and -0.139 in assay [4]; -0.263 and 0.0681 in assay [5]; 0.43 and 0.159 in [6]. Further, the composite z-score with Sam68 (KHDRBS1) is -0.32 and 0.277; in assay [7], 0.204 and 0.111; in assay [8], 0.404 and -0.854. Also, the composite Z-score in assay [1] is -0.0662 (inactive) and -0.0677 (inactive).

With `CO[C@@H]1C=CCC(=O)N2CCC[C@H]2C(=O)OC[C@H](C)C(=O)OC[C@H]1C`, the composite z-score was 0.987 with Albumin (Bos taurus); -0.0077 in [2]; 0.012 in assay [3]; 0.403 in assay [4]; -0.555 in assay [5]; -0.795 in assay [6]. Moreover, the composite z-score was 0.216 in the assay on Sam68 (KHDRBS1), 1.01 in assay [7] and -0.607 in [8]. Moreover, in assay [1], the composite Z-score is 0.392 (inactive).

For `C=CCN(CCCC)C(=O)C1N(c2ccc(CCO)cc2)C(=O)C2C(C(=O)O)C3C=CC21O3` (stereo not given), the composite z-score with Albumin (Bos taurus) was -0.196 and -1.75; in assay [2] it was -0.454 and -0.477; in assay [3], 0.0039 and -0.14; in assay [4], 0.809 and 0.91; in assay [5] it was 0.253; in assay [6], -1.05 and -0.525. Also, the composite z-score with Sam68 (KHDRBS1) is -1.48 and -0.741; in assay [7], -3.26 and -3.79; in assay [8], -1.74 and -2.64. Besides, in assay [1], the composite Z-score was -0.708 (inactive) and -0.319 (inactive).

In the case of `CC(C)[Si]1(C(C)C)OCc2cc(C3CC3)nc(CCc3ccccc3)c21`, the composite z-score was -0.367 and -0.0511 with Albumin (Bos taurus); -0.0716 and -0.135 in assay [2]; -0.155 and -0.176 in [3]; -0.344 and 0.027 in assay [4]; -0.416 and 0.368 in assay [5]; -0.0371 and -0.455 in assay [6]. In addition, the composite z-score with Sam68 (KHDRBS1) was -0.636 and 0.47; in [7], 0.32 and 0.195; in assay [8], 0.211 and 0.513. In addition, in assay [1], the composite Z-score is -0.145 (inactive) and -0.387 (inactive).
